Laboratory results from PubChem BioAssay (Tox21).
Inconclusive results are not listed. The source made the active and inactive calls. Unless noted, calls follow the shape of the dose curve; as a rule, active = well fitted curve in the direction sought with a large enough effect in the repeat runs; inconclusive = weak or mixed curves; inactive = no such curve, though single readings can be large; an effect the other way counts as inactive or inconclusive.

Tests used:
[1] = qHTS assay to identify small molecule antagonists of the retinoid acid receptor (RAR) signaling pathway - cell viability counter screen (AID 1159551); also: nearly all actives have a fitted effect of over 35% in size
How it was run: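 In this counter screen, the RARE-luciferase line C3RL4 was exposed for 6 h at 37 C and 5% CO2 to compounds with retinol at 1 uM final. Cellular ATP, read by luminescence, served as the viability measure.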

[2] = qHTS assay to identify small molecule antagonists of the retinoic acid receptor (RAR) signaling pathway (AID 1159552; also: nearly all actives have a fitted effect of over 50% in size)
How it was run: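 Quantitative HTS in C3RL4 RARE-luciferase reporter cells. Compounds were added with 1 uM (final) retinol; luminescence was read after 6 hr.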

[3] = qHTS assay to identify small molecule agonists of the retinoic acid receptor (RAR) signaling pathway (AID 1159553)
How it was run: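 In this cell-based screen, 1,000 C3RL4 cells per well were cultured overnight, dosed with test chemicals in DMSO for 6 hr, and assessed for RARE luciferase luminescence.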

[4] = qHTS assay to identify small molecule antagonists of the estrogen related receptor (ERR) signaling pathway from Tox21 library - cell viability counter screen (AID 1224834); also: nearly all actives have a fitted effect of over 30% in size
How it was run: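 Counter screen run in ERR cells (2,000 cells/well): cells pre-incubated 6 h, then treated with compounds for 17.5 h at 37 C. Fluorescence was read 30 min after CellTiter-Fluor addition.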

[5] = molecular target: Luciferin 4-monooxygenase (Photinus pyralis) (UniProt P08659); experiment: qHTS assay to identify small molecule inhibitors of firefly luciferase (AID 1224835); also: nearly all actives have a fitted effect of over 25% in size
How it was run: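 Biochemical qHTS: compounds run as interplate titrations against purified firefly enzyme, with D-luciferin and ATP each at its KM concentration. Light output recorded by CCD imaging.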

[6] = qHTS assay to identify small molecule agonists of the constitutive androstane receptor (CAR) signaling pathway - cell viability counter screen (AID 1224836); also: nearly all actives have a fitted effect of over 45% in size
How it was run: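 Counter screen multiplexed with the CAR reporter readout: HepG2 cells co-transfected with hCAR and the CYP2B6-2.2kb construct receive a 15-concentration compound series and 0.75 uM PK11195 (final), then CellTiter-Fluor fluorescence is read after 23 h.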

[7] = qHTS assay to identify small molecule antagonists of the constitutive androstane receptor (CAR) signaling pathway - cell viability counter screen (AID 1224837); also: nearly all actives have a fitted effect of over 45% in size
How it was run: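 CITCO at 50 nM final was added alongside compounds (15 concentrations) to double-stable hCAR/CYP2B6-2.2kb HepG2 cells. Following 23 hr at 37 C, cell viability was quantified by CellTiter-Fluor fluorescence intensity.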

[8] = molecular target: Nuclear receptor subfamily 1 group I member 3 (Homo sapiens) (UniProt Q14994); experiment: qHTS assay to identify small molecule antagonists of the constitutive androstane receptor (CAR) signaling pathway (AID 1224838); also: nearly all actives have a fitted effect of over 40% in size
How it was run: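 Inhibition of CITCO-driven (50 nM final) CYP2B6 reporter expression is measured in HepG2 cells stably carrying hCAR. Fifteen compound concentrations are applied for 24 h at 37 C, followed by luciferase luminescence.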

[9] = qHTS assay to identify small molecule antagonists of the estrogen related receptor signaling pathway with the pleiotropic PPARgamma coactivator (PGC) from Tox21 10K library - cell viability counter screen (AID 1224840; active = well fitted cell-killing curve with a large enough effect in the repeat runs, not every such curve was filed as active; also: nearly all actives have a fitted effect of over 40% in size)
How it was run: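 Readout: fluorescence intensity from CellTiter-Fluor after 30 min at 37 C/5% CO2. Preceded by 17.5 h treatment of PGC/ERR cells with DMSO-dissolved compounds, added 6 h post-seeding.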

[10] = qHTS assay to identify small molecule agonists of the hypoxia (HIF-1) signaling pathway - cell viability counter screen (AID 1224844; calls by dose curve; also: nearly all actives have a fitted effect of over 50% in size)
How it was run: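 In this counter screen, HRE-bla ME-180 cell viability after 17 hrs of compound exposure at 37C was read by CellTiter-Glo luminescence, multiplexed with the beta-lactamase reporter measurement.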

[11] = qHTS assay to identify small molecule agonists of H2AX (AID 1224845; active = well fitted activation curve with a large enough effect in the signal ratio in the repeat runs, not every such curve was filed as active; the % refers to the signal ratio)
How it was run: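 Wild-type CHO-K1 cells, plated overnight, exposed 3hr at 37C to 15 concentrations (0.76% DMSO final). Lysed, then HTRF anti-pH2AX (S139) cryptate and anti-H2AX-d2 antibodies, 24 hr room temperature; 665/620 nm emission read.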

[12] = qHTS assay to identify small molecule agonists of H2AX - cell viability counter screen (AID 1224847; calls by dose curve; also: top concentration of the series differs between compounds; nearly all actives have a fitted effect of over 30% in size)
How it was run: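 We seed wild-type CHO-K1 cells overnight, treat them for 3 hr at 37C with compounds in 15-concentration series, and quantify remaining viability by CellTiter-Glo luminescence.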

[13] = qHTS RealTime-Glo MT Cell Viability Assay in HepG2 cells - 24 hour (AID 1224867); also: nearly all actives have a fitted effect of over 50% in size
How it was run: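 Viability was tracked continuously by NanoLuc luminescence from prosubstrate reduced by living HepG2 cells, at successive time points over 40 h of compound exposure. Cells with reagent were preincubated 5 h at 37 °C before compound addition.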

[14] = qHTS assay to identify small molecule antagonists of the estrogen related receptor signaling pathway with the pleiotropic PPARgamma coactivator (PGC) from Tox21 10K library (AID 1224841; call rule not given here; also: actives are mostly falling curves and most rising ones were filed inactive; nearly all actives have a fitted effect of over 50% in size)
How it was run: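 One-Glo luminescence, measured after half an hour at room temperature, quantified reporter output of PGC/ERR cells. These had been plated at 2,000 per well, incubated 6 h, dosed with compounds in DMSO, then kept 18 h at 37 C.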

[15] = qHTS assay to identify small molecule agonists of the estrogen related receptor signaling pathway with the pleiotropic PPARgamma coactivator (PGC) from Tox21 10K library (AID 1224842); also: nearly all actives have a fitted effect of over 15% in size
How it was run: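 PGC/ERR reporter cell line, 2,000 cells per well, incubated 6 h at 37 C before 23 nL compound in DMSO was added. After 18 h at 37 C, One-Glo luminescence read following 30 min at room temperature.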

[16] = qHTS assay to identify small molecule agonists of the hypoxia (HIF-1) signaling pathway (AID 1224846; active = well fitted activation curve with a large enough effect in the signal ratio in the repeat runs, not every such curve was filed as active; the % refers to the signal ratio)
How it was run: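 ME-180 HRE-bla reporter cells; compounds in DMSO, 17 h at 37C; read-out beta-lactamase via CCF4-AM FRET.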

[17] = qHTS assay to identify small molecule antagonists of the estrogen related receptor (ERR) signaling pathway from Tox21 library (AID 1224848); also: nearly all actives have a fitted effect of over 50% in size
How it was run: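 Quantitative high-throughput format: ERR reporter cells (2,000/well) pre-incubated 6 h, treated 18 h at 37 C with compounds in DMSO alongside positive and negative controls, then read by ONE-Glo luminescence.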

[18] = qHTS assay to identify small molecule agonists of the estrogen related receptor (ERR) signaling pathway from Tox21 library (AID 1224849; calls by dose curve; also: nearly all actives have a fitted effect of over 15% in size); conditions: ERR reporter cell line, ONE-Glo luciferase, 18 h; at 92.4 µM (top of the series) unless noted
How it was run: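 Luciferase activity in ERR pathway reporter cells served as the agonist readout; exposure lasted 18 h at 37 C, with ONE-Glo detection after 30 min at room temperature.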

[19] = molecular target: Thyrotropin receptor (Homo sapiens) (UniProt P16473); experiment: qHTS assay to identify small molecule agonists of the thyroid stimulating hormone receptor (TSHR) signaling pathway (AID 1224843; calls by dose curve; also: nearly all actives have a fitted effect of over 45% in size)
How it was run: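 Agonist-mode screen: TSHR HEK293 cells received test chemicals for half an hour at room temperature, then HTRF cAMP detection reagents for one hour prior to fluorescence measurement. Each chemical ran as a 15-concentration series, triplicated.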
% is scaled to controls: 0 for no effect and ±100 for the full control effect.

Luciferin 4-monooxygenase (Photinus pyralis), sequence (P08659 whole entry, looked up): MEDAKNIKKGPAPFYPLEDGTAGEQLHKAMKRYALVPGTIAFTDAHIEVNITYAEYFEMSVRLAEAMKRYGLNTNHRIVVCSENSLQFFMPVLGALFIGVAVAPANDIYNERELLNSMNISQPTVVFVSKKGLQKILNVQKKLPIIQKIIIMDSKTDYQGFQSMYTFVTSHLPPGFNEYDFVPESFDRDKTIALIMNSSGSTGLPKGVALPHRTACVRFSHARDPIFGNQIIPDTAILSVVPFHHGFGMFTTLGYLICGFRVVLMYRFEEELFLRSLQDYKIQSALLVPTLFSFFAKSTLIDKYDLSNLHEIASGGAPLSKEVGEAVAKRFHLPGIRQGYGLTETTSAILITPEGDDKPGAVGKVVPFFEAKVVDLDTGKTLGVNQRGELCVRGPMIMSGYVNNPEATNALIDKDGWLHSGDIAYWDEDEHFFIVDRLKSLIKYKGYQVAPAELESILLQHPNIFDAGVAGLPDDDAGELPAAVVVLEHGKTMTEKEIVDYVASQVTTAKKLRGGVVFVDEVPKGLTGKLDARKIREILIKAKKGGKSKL
Thyrotropin receptor (Homo sapiens), sequence (P16473 whole entry, looked up): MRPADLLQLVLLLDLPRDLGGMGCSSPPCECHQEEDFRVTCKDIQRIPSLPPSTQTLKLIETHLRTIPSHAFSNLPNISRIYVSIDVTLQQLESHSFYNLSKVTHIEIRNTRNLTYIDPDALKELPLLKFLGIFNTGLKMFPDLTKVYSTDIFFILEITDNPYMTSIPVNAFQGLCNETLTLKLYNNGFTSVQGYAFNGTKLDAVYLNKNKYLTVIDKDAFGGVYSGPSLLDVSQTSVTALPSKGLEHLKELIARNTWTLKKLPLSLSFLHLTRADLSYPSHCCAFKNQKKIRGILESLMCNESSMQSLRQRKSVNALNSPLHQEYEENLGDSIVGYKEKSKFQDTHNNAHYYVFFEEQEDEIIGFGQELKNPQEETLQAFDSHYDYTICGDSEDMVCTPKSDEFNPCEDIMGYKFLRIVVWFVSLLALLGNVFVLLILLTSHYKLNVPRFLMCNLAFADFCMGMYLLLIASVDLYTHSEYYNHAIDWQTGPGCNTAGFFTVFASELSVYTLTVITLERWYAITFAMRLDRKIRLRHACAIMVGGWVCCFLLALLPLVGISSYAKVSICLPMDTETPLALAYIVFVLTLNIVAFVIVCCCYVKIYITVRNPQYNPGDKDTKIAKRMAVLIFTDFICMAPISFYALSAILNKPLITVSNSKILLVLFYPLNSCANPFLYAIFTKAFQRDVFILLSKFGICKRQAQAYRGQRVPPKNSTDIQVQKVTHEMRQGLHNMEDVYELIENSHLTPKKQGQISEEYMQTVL
Nuclear receptor subfamily 1 group I member 3 (Homo sapiens), sequence (Q14994 whole entry, looked up): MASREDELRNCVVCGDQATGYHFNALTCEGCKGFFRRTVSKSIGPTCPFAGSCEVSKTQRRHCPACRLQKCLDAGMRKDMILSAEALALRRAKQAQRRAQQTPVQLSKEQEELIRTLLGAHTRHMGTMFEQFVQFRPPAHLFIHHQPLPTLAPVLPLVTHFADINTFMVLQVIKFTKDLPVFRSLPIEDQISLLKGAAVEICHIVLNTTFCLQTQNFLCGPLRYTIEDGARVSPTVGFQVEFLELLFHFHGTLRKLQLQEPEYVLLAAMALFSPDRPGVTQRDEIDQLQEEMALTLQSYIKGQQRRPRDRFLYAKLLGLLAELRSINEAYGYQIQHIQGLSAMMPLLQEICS

COC(=O)c1c(C)cc(O)c(C)c1O
inactive: outcome [1] | outcome [2] | Potency [3] | outcome [4] | Potency [5] | outcome [6] | outcome [7] | outcome [8] | outcome [9] | outcome [10] | outcome [11] | outcome [12] | outcome [13]

C[Si](C)(C)O[Si](O)(O)O
inactive: outcome [1] | outcome [2] | Potency [3] | outcome [4] | Potency [5] | outcome [6] | outcome [7] | outcome [9] | Potency [14] | Potency [15] | outcome [10] | outcome [11] | outcome [16] | outcome [12] | outcome [17] | activity change, positive = activation [18] 4.29% | outcome [13]

CC(C)(Sc1cc(C(C)(C)C)c(O)c(C(C)(C)C)c1)Sc1cc(C(C)(C)C)c(O)c(C(C)(C)C)c1
inactive: outcome [1] | outcome [2] | Potency [3] | outcome [4] | Potency [5] | outcome [6] | outcome [7] | outcome [9] | Potency [14] | Potency [15] | Potency [19] | outcome [10] | outcome [11] | outcome [12] | outcome [17] | activity change, positive = activation [18] 3.41% [at 42.5 µM] | outcome [13]

CCCCCCCCCCCC(C)=O
inactive: outcome [1] | outcome [2] | Potency [3] | outcome [4] | Potency [5] | outcome [6] | outcome [7] | outcome [9] | Potency [14] | Potency [15] | Potency [19] | outcome [10] | outcome [11] | outcome [16] | outcome [12] | outcome [17] | activity change, positive = activation [18] -0.269% | outcome [13]

CNC(=O)c1c(I)c(NC(C)=O)c(I)c(C(=O)O)c1I
inactive: outcome [1] | outcome [2] | Potency [3] | outcome [4] | Potency [5] | outcome [6] | outcome [7] | outcome [9] | Potency [14] | Potency [15] | outcome [10] | outcome [11] | outcome [16] | outcome [12] | outcome [17] | activity change, positive = activation [18] 2.26% [at 42.5 µM] | outcome [13]

CCCCC(CC)COC(=O)CC#N (centres undefined)
inactive: outcome [1] | outcome [2] | Potency [3] | outcome [4] | Potency [5] | outcome [6] | outcome [7] | outcome [9] | Potency [14] | Potency [15] | Potency [19] | outcome [10] | outcome [11] | outcome [12] | outcome [17] | activity change, positive = activation [18] -0.23% | outcome [13]

CCCCCC(CC)OC(=O)CCCOc1ccc(Cl)cc1Cl (centres undefined)
inactive: outcome [1] | outcome [2] | Potency [3] | outcome [4] | Potency [5] | outcome [6] | outcome [7] | outcome [9] | Potency [15] | outcome [10] | outcome [11] | outcome [12] | outcome [17] | activity change, positive = activation [18] 6.42% | outcome [13]
